Source: ChEMBL document CHEMBL1961873, “Compounds: GSK PKIS; Assays: Nanosyn kinase panel” (2012)

Legend:
[1] = target: Platelet-derived growth factor receptor beta (Homo sapiens) (UniProt P09619); details: at 0.1 µM
[2] = target: Platelet-derived growth factor receptor beta (Homo sapiens) (UniProt P09619); details: at 1 µM
[3] = target: Tyrosine-protein kinase FRK (Homo sapiens) (UniProt P42685); details: at 0.1 µM
[4] = target: Tyrosine-protein kinase FRK (Homo sapiens) (UniProt P42685); details: at 1 µM
[5] = target: Protein-tyrosine kinase 2-beta (Homo sapiens) (UniProt Q14289); details: at 0.1 µM
[6] = target: Protein-tyrosine kinase 2-beta (Homo sapiens) (UniProt Q14289); details: at 1 µM
[7] = target: Proto-oncogene tyrosine-protein kinase receptor Ret (Homo sapiens) (UniProt P07949); details: at 0.1 µM
[8] = target: Proto-oncogene tyrosine-protein kinase receptor Ret (Homo sapiens) (UniProt P07949); details: at 1 µM
[9] = system: Proto-oncogene tyrosine-protein kinase receptor Ret (Homo sapiens), P07949 [V804L]; details: at 0.1 µM
Proto-oncogene tyrosine-protein kinase receptor Ret (Homo sapiens), P07949 [V804L], sequence (P07949 whole entry V804L): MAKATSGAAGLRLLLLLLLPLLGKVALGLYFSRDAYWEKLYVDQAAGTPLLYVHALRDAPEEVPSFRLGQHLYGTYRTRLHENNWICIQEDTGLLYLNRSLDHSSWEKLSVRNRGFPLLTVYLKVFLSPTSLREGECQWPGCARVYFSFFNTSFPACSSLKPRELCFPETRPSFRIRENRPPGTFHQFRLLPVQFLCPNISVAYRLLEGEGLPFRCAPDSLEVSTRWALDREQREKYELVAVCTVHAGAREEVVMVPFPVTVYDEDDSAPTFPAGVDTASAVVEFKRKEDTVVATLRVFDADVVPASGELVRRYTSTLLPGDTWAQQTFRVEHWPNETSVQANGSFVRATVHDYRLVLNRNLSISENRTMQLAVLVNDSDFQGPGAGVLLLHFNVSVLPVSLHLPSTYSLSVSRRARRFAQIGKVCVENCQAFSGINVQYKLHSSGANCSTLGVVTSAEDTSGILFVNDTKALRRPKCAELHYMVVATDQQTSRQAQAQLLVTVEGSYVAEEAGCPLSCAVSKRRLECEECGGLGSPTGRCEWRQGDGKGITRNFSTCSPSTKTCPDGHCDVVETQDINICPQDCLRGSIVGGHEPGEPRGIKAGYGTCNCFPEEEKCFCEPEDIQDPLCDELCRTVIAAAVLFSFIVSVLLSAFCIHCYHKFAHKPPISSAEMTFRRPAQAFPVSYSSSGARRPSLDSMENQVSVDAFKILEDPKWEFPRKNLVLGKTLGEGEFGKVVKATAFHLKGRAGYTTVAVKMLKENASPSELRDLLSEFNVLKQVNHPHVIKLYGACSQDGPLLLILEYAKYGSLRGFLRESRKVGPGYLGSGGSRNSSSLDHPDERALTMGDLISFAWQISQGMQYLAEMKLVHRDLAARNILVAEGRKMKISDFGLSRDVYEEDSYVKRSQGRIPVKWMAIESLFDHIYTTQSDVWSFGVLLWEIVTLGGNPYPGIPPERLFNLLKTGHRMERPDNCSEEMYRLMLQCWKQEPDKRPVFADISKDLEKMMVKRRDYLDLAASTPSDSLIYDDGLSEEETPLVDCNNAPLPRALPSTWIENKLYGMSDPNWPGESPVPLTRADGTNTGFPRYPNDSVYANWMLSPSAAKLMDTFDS

[10] = system: Proto-oncogene tyrosine-protein kinase receptor Ret (Homo sapiens), P07949 [V804L]; details: at 1 µM
[11] = system: Proto-oncogene tyrosine-protein kinase receptor Ret (Homo sapiens), P07949 [Y791F]; details: at 0.1 µM
Proto-oncogene tyrosine-protein kinase receptor Ret (Homo sapiens), P07949 [Y791F], sequence (P07949 whole entry Y791F): as the sequence (P07949 whole entry V804L) above, with Y791F, L804V counted along it

[12] = system: Proto-oncogene tyrosine-protein kinase receptor Ret (Homo sapiens), P07949 [Y791F]; details: at 1 µM
[13] = target: Macrophage-stimulating protein receptor (Homo sapiens) (UniProt Q04912); details: at 0.1 µM
[14] = target: Macrophage-stimulating protein receptor (Homo sapiens) (UniProt Q04912); details: at 1 µM
[15] = target: Proto-oncogene tyrosine-protein kinase ROS (Homo sapiens) (UniProt P08922); details: at 0.1 µM
[16] = target: Proto-oncogene tyrosine-protein kinase ROS (Homo sapiens) (UniProt P08922); details: at 1 µM
[17] = target: Proto-oncogene tyrosine-protein kinase Src (Homo sapiens) (UniProt P12931); details: at 0.1 µM
[18] = target: Proto-oncogene tyrosine-protein kinase Src (Homo sapiens) (UniProt P12931); details: at 1 µM
[19] = target: Tyrosine-protein kinase Srms (Homo sapiens) (UniProt Q9H3Y6); details: at 0.1 µM
[20] = target: Tyrosine-protein kinase Srms (Homo sapiens) (UniProt Q9H3Y6); details: at 1 µM
[21] = target: Tyrosine-protein kinase SYK (Homo sapiens) (UniProt P43405); details: at 0.1 µM
[22] = target: Tyrosine-protein kinase SYK (Homo sapiens) (UniProt P43405); details: at 1 µM
[23] = target: Tyrosine-protein kinase Tec (Homo sapiens) (UniProt P42680); details: at 0.1 µM
Tyrosine-protein kinase Tec (Homo sapiens), sequence (P42680 whole entry): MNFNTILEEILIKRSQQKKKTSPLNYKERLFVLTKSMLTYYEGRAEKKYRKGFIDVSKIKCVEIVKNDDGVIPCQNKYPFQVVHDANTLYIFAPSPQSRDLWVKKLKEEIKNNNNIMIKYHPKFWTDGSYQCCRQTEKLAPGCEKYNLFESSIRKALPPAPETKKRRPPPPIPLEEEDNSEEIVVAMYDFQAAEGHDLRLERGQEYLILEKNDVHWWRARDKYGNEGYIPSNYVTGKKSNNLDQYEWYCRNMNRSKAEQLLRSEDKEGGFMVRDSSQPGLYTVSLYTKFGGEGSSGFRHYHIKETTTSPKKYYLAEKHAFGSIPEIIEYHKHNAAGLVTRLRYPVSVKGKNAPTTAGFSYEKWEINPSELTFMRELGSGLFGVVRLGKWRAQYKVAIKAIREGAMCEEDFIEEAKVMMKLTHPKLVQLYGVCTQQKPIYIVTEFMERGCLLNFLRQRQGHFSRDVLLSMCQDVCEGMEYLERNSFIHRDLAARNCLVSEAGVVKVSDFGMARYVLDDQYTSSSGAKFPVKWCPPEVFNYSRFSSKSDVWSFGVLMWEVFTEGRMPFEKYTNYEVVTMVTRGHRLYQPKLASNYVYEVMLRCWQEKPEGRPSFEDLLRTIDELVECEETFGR

[24] = target: Tyrosine-protein kinase Tec (Homo sapiens) (UniProt P42680); details: at 1 µM
[25] = target: Angiopoietin-1 receptor (Homo sapiens) (UniProt Q02763); details: at 0.1 µM
[26] = target: Angiopoietin-1 receptor (Homo sapiens) (UniProt Q02763); details: at 1 µM
[27] = target: Non-receptor tyrosine-protein kinase TNK1 (Homo sapiens) (UniProt Q13470); details: at 0.1 µM
Non-receptor tyrosine-protein kinase TNK1 (Homo sapiens), sequence (Q13470 whole entry): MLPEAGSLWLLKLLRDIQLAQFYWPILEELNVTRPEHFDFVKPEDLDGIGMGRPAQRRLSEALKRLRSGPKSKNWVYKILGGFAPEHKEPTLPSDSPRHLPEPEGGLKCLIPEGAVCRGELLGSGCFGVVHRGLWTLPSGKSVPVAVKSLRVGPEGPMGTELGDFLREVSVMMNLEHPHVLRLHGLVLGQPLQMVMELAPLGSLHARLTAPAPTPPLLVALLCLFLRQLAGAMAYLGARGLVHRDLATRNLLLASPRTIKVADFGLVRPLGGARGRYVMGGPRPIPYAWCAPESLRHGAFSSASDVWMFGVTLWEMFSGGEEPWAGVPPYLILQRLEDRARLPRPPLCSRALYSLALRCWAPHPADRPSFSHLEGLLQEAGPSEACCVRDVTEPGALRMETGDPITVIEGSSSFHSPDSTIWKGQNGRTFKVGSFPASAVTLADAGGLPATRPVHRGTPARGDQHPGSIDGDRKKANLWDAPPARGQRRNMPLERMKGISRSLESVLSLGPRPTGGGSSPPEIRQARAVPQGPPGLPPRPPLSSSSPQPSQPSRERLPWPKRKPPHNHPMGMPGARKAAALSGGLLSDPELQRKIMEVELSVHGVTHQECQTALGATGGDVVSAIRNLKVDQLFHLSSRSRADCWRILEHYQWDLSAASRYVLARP

[28] = target: Non-receptor tyrosine-protein kinase TNK1 (Homo sapiens) (UniProt Q13470); details: at 1 µM
[29] = target: Activated CDC42 kinase 1 (Homo sapiens) (UniProt Q07912); details: at 0.1 µM
Activated CDC42 kinase 1 (Homo sapiens), sequence (Q07912 whole entry, looked up): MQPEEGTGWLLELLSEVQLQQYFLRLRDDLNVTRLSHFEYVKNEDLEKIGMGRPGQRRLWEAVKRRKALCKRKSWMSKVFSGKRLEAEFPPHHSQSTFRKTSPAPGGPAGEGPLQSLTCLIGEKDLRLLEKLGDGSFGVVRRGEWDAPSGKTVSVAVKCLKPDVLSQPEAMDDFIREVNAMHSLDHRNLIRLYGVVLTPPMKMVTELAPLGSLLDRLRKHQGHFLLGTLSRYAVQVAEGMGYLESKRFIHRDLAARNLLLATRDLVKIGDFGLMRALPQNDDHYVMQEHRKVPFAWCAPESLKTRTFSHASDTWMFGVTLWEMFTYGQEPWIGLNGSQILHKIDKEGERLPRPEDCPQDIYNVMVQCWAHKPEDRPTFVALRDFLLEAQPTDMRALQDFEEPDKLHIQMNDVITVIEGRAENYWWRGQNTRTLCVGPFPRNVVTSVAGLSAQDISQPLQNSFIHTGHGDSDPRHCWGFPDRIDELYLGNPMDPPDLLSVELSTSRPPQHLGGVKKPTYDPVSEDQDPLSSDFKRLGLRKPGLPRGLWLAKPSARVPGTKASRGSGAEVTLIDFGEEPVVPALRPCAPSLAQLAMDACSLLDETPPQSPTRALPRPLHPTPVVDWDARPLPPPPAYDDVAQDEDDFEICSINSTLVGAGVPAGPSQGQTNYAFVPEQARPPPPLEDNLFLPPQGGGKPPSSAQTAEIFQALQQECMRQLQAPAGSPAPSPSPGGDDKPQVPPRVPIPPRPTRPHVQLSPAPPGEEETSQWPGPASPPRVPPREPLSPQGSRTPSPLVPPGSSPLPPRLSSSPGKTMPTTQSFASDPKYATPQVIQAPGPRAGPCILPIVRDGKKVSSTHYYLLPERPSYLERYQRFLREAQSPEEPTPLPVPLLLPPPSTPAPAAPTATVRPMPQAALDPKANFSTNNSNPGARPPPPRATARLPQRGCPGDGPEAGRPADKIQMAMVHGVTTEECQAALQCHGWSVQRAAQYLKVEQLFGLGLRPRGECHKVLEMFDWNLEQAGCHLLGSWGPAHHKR

[30] = target: Activated CDC42 kinase 1 (Homo sapiens) (UniProt Q07912); details: at 1 µM
[31] = target: High affinity nerve growth factor receptor (Homo sapiens) (UniProt P04629); details: at 0.1 µM
[32] = target: High affinity nerve growth factor receptor (Homo sapiens) (UniProt P04629); details: at 1 µM
[33] = target: BDNF/NT-3 growth factors receptor (Homo sapiens) (UniProt Q16620); details: at 0.1 µM
[34] = target: BDNF/NT-3 growth factors receptor (Homo sapiens) (UniProt Q16620); details: at 1 µM
[35] = target: NT-3 growth factor receptor (Homo sapiens) (UniProt Q16288); details: at 0.1 µM
[36] = target: NT-3 growth factor receptor (Homo sapiens) (UniProt Q16288); details: at 1 µM
[37] = target: Tyrosine-protein kinase TXK (Homo sapiens) (UniProt P42681); details: at 0.1 µM
[38] = target: Tyrosine-protein kinase TXK (Homo sapiens) (UniProt P42681); details: at 1 µM
[39] = target: Non-receptor tyrosine-protein kinase TYK2 (Homo sapiens) (UniProt P29597); details: at 0.1 µM;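 also: each value is a mean of the inhibition readings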
[40] = target: Dual specificity protein kinase TTK (Homo sapiens) (UniProt P33981); details: at 1 µM;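 also: reported figures are mean TTK inhibition at 1 µM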
[41] = target: Aurora kinase A (Homo sapiens) (UniProt O14965); details: at 0.1 µM
[42] = target: Aurora kinase A (Homo sapiens) (UniProt O14965); details: at 1 µM
[43] = target: Aurora kinase B (Homo sapiens) (UniProt Q96GD4); details: at 0.1 µM
Aurora kinase B (Homo sapiens), sequence (Q96GD4 whole entry): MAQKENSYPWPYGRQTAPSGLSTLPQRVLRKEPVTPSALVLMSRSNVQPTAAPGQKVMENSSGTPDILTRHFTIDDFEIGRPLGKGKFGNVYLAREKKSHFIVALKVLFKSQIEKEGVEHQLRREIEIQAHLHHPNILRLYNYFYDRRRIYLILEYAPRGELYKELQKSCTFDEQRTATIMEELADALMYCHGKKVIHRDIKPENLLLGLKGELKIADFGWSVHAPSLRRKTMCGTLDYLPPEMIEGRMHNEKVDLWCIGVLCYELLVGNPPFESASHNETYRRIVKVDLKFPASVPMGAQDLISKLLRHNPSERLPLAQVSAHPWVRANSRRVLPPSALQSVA

[44] = target: Aurora kinase B (Homo sapiens) (UniProt Q96GD4); details: at 1 µM
[45] = target: Aurora kinase C (Homo sapiens) (UniProt Q9UQB9); details: at 0.1 µM
[46] = target: Aurora kinase C (Homo sapiens) (UniProt Q9UQB9); details: at 1 µM
[47] = target: Serine/threonine-protein kinase 10 (Homo sapiens) (UniProt O94804); details: at 0.1 µM
[48] = target: Serine/threonine-protein kinase 10 (Homo sapiens) (UniProt O94804); details: at 1 µM
[49] = target: Mitogen-activated protein kinase kinase kinase kinase 2 (Homo sapiens) (UniProt Q12851); details: at 0.1 µM
Mitogen-activated protein kinase kinase kinase kinase 2 (Homo sapiens), sequence (Q12851 whole entry): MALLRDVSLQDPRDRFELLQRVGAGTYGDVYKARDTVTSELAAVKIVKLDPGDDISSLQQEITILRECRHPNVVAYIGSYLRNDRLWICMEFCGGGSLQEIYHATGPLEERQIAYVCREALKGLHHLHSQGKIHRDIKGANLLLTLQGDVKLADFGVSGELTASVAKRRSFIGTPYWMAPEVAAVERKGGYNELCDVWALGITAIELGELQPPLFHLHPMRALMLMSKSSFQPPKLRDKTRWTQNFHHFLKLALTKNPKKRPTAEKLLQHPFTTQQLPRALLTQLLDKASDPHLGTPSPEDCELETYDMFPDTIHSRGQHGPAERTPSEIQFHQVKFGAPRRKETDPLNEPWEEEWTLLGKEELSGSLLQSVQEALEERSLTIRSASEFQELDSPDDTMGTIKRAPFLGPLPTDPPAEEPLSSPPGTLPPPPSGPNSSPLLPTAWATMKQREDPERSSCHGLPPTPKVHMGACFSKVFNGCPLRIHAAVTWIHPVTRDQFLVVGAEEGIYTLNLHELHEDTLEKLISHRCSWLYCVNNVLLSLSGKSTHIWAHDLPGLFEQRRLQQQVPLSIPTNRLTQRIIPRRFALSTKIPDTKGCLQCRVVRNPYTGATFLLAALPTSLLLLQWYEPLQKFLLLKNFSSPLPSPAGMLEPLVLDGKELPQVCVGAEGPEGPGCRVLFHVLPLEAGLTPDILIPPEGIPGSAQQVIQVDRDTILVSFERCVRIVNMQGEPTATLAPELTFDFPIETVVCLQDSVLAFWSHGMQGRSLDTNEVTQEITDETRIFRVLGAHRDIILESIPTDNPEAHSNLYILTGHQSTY

[50] = target: Mitogen-activated protein kinase kinase kinase kinase 2 (Homo sapiens) (UniProt Q12851); details: at 1 µM
[51] = target: Mitogen-activated protein kinase kinase kinase kinase 4 (Homo sapiens) (UniProt O95819); details: at 0.1 µM
[52] = target: Mitogen-activated protein kinase kinase kinase kinase 4 (Homo sapiens) (UniProt O95819); details: at 1 µM
[53] = target: Dual specificity mitogen-activated protein kinase kinase 1 (Homo sapiens) (UniProt Q02750); details: at 0.1 µM
Dual specificity mitogen-activated protein kinase kinase 1 (Homo sapiens), sequence (Q02750 whole entry): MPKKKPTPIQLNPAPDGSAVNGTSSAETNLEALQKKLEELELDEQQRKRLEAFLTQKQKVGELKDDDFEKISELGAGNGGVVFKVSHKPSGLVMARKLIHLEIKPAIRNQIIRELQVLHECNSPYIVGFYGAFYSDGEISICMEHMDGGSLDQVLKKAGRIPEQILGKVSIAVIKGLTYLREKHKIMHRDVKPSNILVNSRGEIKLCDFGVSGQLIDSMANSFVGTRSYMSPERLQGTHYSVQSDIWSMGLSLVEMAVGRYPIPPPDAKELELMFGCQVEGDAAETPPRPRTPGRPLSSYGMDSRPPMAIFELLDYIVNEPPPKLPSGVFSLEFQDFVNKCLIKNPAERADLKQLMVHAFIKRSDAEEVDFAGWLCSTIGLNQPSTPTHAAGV

[54] = target: Dual specificity mitogen-activated protein kinase kinase 1 (Homo sapiens) (UniProt Q02750); details: at 1 µM
[55] = target: Misshapen-like kinase 1 (Homo sapiens) (UniProt Q8N4C8); details: at 0.1 µM
[56] = target: Misshapen-like kinase 1 (Homo sapiens) (UniProt Q8N4C8); details: at 1 µM

SMILES: CNC(=O)Oc1cc(C)c(/C=C/c2cncc(C(=O)NC)c2)c(C)c1
- inhibition [1]: 8.91%
- inhibition [2]: 49.7%
- inhibition [3]: 2.61%
- inhibition [4]: 13.1%
- inhibition [5]: 10.7%
- inhibition [6]: 6.54%
- inhibition [7]: -1.48%
- inhibition [8]: 2.54%
- inhibition [9]: 2.06%
- inhibition [10]: 3.32%
- inhibition [11]: 2.2%
- inhibition [12]: 2.71%
- inhibition [13]: -0.85%
- inhibition [14]: 4.22%
- inhibition [15]: 9.53%
- inhibition [16]: 13.7%
- inhibition [17]: 5.94%
- inhibition [18]: 49.2%
- inhibition [19]: 4.13%
- inhibition [20]: 19.3%
- inhibition [21]: -1.41%
- inhibition [22]: -0.86%
- inhibition [23]: 8.66%
- inhibition [24]: 39.1%
- inhibition [25]: -0.08%
- inhibition [26]: 3.57%
- inhibition [27]: 1.27%
- inhibition [28]: 14.6%
- inhibition [29]: 0.99%
- inhibition [30]: 6.77%
- inhibition [31]: 1.04%
- inhibition [32]: -0.56%
- inhibition [33]: 1.03%
- inhibition [34]: 0.99%
- inhibition [35]: -0.56%
- inhibition [36]: 2.73%
- inhibition [37]: 13.4%
- inhibition [38]: 34.7%
- inhibition [39]: -4.14%
- inhibition [40]: 8.09%
- inhibition [41]: 2.77%
- inhibition [42]: 4.58%
- inhibition [43]: 0.2%
- inhibition [44]: 1.25%
- inhibition [45]: 0.65%
- inhibition [46]: 9.48%
- inhibition [47]: 5.93%
- inhibition [48]: 16.9%
- inhibition [49]: 0.92%
- inhibition [50]: 5.49%
- inhibition [51]: 3.12%
- inhibition [52]: 8.96%
- inhibition [53]: 2.97%
- inhibition [54]: 4.15%
- inhibition [55]: 3.2%
- inhibition [56]: 7.01%
